Data reported in the supplement of paper PMC3334620.
The full ranking holds about 33,000 sequences; the median of “E-score (-0.5 to 0.5)” is about -0.0034, and the highest 2% start at about 0.25. For the sample, the highest values were picked, then their nearest neighbours and some sequences at random.

Biological target: T1, Yap3 (UniProt P38749)
T1 sequence: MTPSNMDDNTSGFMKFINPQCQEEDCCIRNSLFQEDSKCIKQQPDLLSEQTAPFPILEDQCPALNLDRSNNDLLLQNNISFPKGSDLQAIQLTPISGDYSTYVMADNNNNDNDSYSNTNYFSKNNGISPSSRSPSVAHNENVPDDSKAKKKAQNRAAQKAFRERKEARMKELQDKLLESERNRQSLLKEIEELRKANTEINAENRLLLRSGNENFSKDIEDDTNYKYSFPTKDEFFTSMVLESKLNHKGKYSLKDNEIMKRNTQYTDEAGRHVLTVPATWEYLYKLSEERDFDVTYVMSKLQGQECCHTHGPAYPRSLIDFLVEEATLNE
Assay: PBM E-score (8-mer binding enrichment) (E-score (-0.5 to 0.5)); higher = stronger / more preferred TF binding
Settings: protein concentration: 100 nM; construct: GST-full length
Experimental: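 Universal 'all 10-mer' protein binding microarrays (Agilent AMADID 015681) probed with GST-tagged S. cerevisiae TFs (full-length or DBD) made by in vitro transcription/translation (PURExpress), about 100-200 nM. Bound TF was detected with fluorescent anti-GST. Each ungapped 8-mer (which stands for itself and its reverse complement) is scored by the PBM enrichment score (E-score), a modified Wilcoxon-Mann-Whitney statistic from -0.5 to +0.5, computed with the Universal PBM Analysis Suite. Scale: above 0.35 generally sequence-specific binding.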

First: GGAATCTA
Second: GTCGCACA
The “PBM E-score” value of the first is higher: 0.0443 for the first, -0.0581 for the second.

Going from GATTTGGA to AGATGGAA, the “PBM E-score” value rises from -0.0207 to -0.0109.

Going from ATTTATAG to ATTTATAA, the “PBM E-score” value rises from 0.206 to 0.273.

First: GTTTATAA
Second: CTTTATAA
The “PBM E-score” value of the first is higher: 0.224 for the first, 0.206 for the second.

Compared with CTTTATAC, ATTTATAC is higher in “PBM E-score” value: 0.114 for the first, 0.302 for the second.

Going from AATGAGCA to TCAACTGA, the “PBM E-score” value rises from -0.00708 to 0.0958.

First: AATGGCTA
Second: AAGAATTG
The “PBM E-score” value of the first is lower: 0.169 for the first, 0.171 for the second.

Going from TCGGGGAA to AAATGCCG, the “PBM E-score” value rises from 0.0864 to 0.113.

Compared with ATACAGAT, AGTAAATC is higher in “PBM E-score” value: 0.11 for the first, 0.159 for the second.

First: AGTAAATA
Second: CGTAAATC
The “PBM E-score” value of the first is higher: 0.26 for the first, -0.00431 for the second.

Going from AGTAAATG to CGTAAATA, the “PBM E-score” value rises from 0.0753 to 0.262.

Compared with CGGAAATA, CGGAAATC is lower in “PBM E-score” value: 0.289 for the first, 0.12 for the second.

Going from GGTAAATA to GGGAAATA, the “PBM E-score” value falls from 0.111 to 0.0786.

Compared with AGACTGAA, AGCACGTG is higher in “PBM E-score” value: -0.0205 for the first, 0.127 for the second.

Going from GAGCCACA to ACCCTATA, the “PBM E-score” value rises from -0.104 to -0.084.

Going from CGTGGATA to GCAGGTTA, the “PBM E-score” value falls from -0.0137 to -0.0925.

Going from CAAAACTA to TTAAACAA, the “PBM E-score” value falls from 0.223 to -0.026.

Going from AAAAACTA to GAAAACTA, the “PBM E-score” value falls from 0.256 to 0.16.

Compared with GAAAACAA, AAAAACAA is higher in “PBM E-score” value: 0.199 for the first, 0.28 for the second.

First: ACAAACAA
Second: GCAAACAA
The “PBM E-score” value of the first is lower: 0.173 for the first, 0.272 for the second.

Compared with TAAAACAA, GCAAACAC is lower in “PBM E-score” value: 0.0703 for the first, -0.0377 for the second.

Going from ATAAACAC to ATAAACAA, the “PBM E-score” value rises from 0.1 to 0.279.

First: ATCAGCTG
Second: ACTGGACC
The “PBM E-score” value of the first is higher: 0.195 for the first, -0.196 for the second.

Compared with ACGGAGGG, CCTGGATA is lower in “PBM E-score” value: -0.139 for the first, -0.231 for the second.

Going from CGGATTGC to GGCTTGAA, the “PBM E-score” value falls from 0.0717 to 0.0362.

Compared with AGTTTTCC, AGCCAACG is lower in “PBM E-score” value: 0.0722 for the first, 0.0109 for the second.

First: GAAAACGA
Second: AAAAACGA
The “PBM E-score” value of the first is lower: 0.00196 for the first, 0.256 for the second.

First: CAAAACGA
Second: GAGTCTAA
The “PBM E-score” value of the first is higher: 0.133 for the first, 0.00387 for the second.

First: AATCCGGG
Second: AATCCGGC
The “PBM E-score” value of the first is lower: -0.242 for the first, 0.0559 for the second.

First: AATCCGGA
Second: GACAGCTA
The “PBM E-score” value of the first is higher: 0.256 for the first, -0.119 for the second.

Going from CTGCTGGA to CCCTTTTC, the “PBM E-score” value rises from -0.158 to -0.00476.

First: TAATAGTA
Second: GAATATTA
The “PBM E-score” value of the first is lower: 0.142 for the first, 0.263 for the second.

Compared with AAATATTA, GAATATCA is lower in “PBM E-score” value: 0.349 for the first, 0.159 for the second.

Going from AAATATTC to CAATATCA, the “PBM E-score” value rises from 0.162 to 0.167.

Compared with AAATATCA, AGATATTA is lower in “PBM E-score” value: 0.187 for the first, 0.162 for the second.

First: GAATATTC
Second: TAATATTA
The “PBM E-score” value of the first is lower: 0.194 for the first, 0.347 for the second.

First: TAATATCA
Second: CAATATTA
The “PBM E-score” value of the first is higher: 0.275 for the first, 0.226 for the second.

Compared with ACATTGCC, GGCTTGAC is higher in “PBM E-score” value: -0.0211 for the first, 0.0242 for the second.

Going from AGCAACTA to TACCCAAA, the “PBM E-score” value falls from 0.143 to 0.0436.

Going from TCGGTTAA to AGGCTAGG, the “PBM E-score” value falls from 0.168 to -0.199.

First: AAGGTGCG
Second: CGTTGATC
The “PBM E-score” value of the first is lower: -0.131 for the first, 0.0509 for the second.

First: CAATATTG
Second: AAATATTT
The “PBM E-score” value of the first is lower: 0.213 for the first, 0.249 for the second.

Compared with AAATATTG, AGAAGATC is lower in “PBM E-score” value: 0.269 for the first, -0.0464 for the second.

Compared with CAGTTAGG, AATCATGG is lower in “PBM E-score” value: 0.149 for the first, 0.127 for the second.

First: AATCATGA
Second: TATCATGA
The “PBM E-score” value of the first is higher: 0.275 for the first, 0.0822 for the second.

Going from ACAATTTA to AAAAATTA, the “PBM E-score” value rises from 0.193 to 0.29.

Going from TAAATTTA to CAAAATTA, the “PBM E-score” value falls from 0.26 to 0.163.

First: CAAATTTA
Second: GCAATTTA
The “PBM E-score” value of the first is higher: 0.203 for the first, 0.139 for the second.

First: TAAAATTA
Second: TAAAATCA
The “PBM E-score” value of the first is higher: 0.28 for the first, 0.142 for the second.

Compared with AAAAATTT, AAAATTTA is lower in “PBM E-score” value: 0.145 for the first, 0.0414 for the second.

Going from TAAAATGA to CCAATTTA, the “PBM E-score” value rises from 0.23 to 0.258.

Going from CCACCAAC to CGTCCAAC, the “PBM E-score” value rises from 0.0331 to 0.0756.

Compared with ACGAGGCT, ATCTAAGG is lower in “PBM E-score” value: 0.117 for the first, 0.0735 for the second.

Compared with ACCAGACC, AAGTCATC is higher in “PBM E-score” value: -0.206 for the first, -0.0947 for the second.

First: GAGGCATC
Second: CCCGCCCC
The “PBM E-score” value of the first is lower: -0.206 for the first, 0.022 for the second.

First: CACAACTG
Second: AACAACTA
The “PBM E-score” value of the first is lower: -0.0612 for the first, 0.0618 for the second.

Compared with CACAACAA, CACAACTA is higher in “PBM E-score” value: 0.0683 for the first, 0.262 for the second.

Going from AACAACAC to GACAACAC, the “PBM E-score” value falls from 0.303 to 0.00619.

Going from AACAACAT to CACAACAC, the “PBM E-score” value falls from 0.191 to 0.173.

Going from AACAACAA to GCAATGTA, the “PBM E-score” value falls from 0.259 to 0.0481.

Compared with GGACCAAC, CTCGAGAC is higher in “PBM E-score” value: -0.182 for the first, 0.124 for the second.

Compared with CTCAGCGC, TATGGCCA is higher in “PBM E-score” value: -0.114 for the first, 0.0682 for the second.

First: ATTGTTCA
Second: ATTATCGG
The “PBM E-score” value of the first is higher: 0.159 for the first, -0.0264 for the second.

Going from AATATCTC to AATATCTA, the “PBM E-score” value falls from 0.263 to 0.0725.

Going from ATTATCAG to ATTATCTC, the “PBM E-score” value rises from 0.0829 to 0.268.

Compared with ATTATCTG, ATTATCAC is higher in “PBM E-score” value: 0.119 for the first, 0.282 for the second.

First: ATTATCGA
Second: AATATCTG
The “PBM E-score” value of the first is higher: 0.132 for the first, 0.084 for the second.

First: ATTATCGC
Second: CTTATCTC
The “PBM E-score” value of the first is higher: 0.304 for the first, 0.0941 for the second.

Going from CTTATCAC to CGTTTCCA, the “PBM E-score” value rises from -0.0604 to 0.105.

Compared with AATTCACA, CTGAGACA is lower in “PBM E-score” value: 0.238 for the first, -0.0945 for the second.

Compared with GCCCACAA, AATAGAAG is higher in “PBM E-score” value: -0.141 for the first, 0.0527 for the second.

First: CGGCAGAA
Second: TGAGTCAA
The “PBM E-score” value of the first is higher: 0.124 for the first, 0.0132 for the second.

Compared with GAACCAAA, CTGTGCCA is lower in “PBM E-score” value: -0.0377 for the first, -0.119 for the second.

First: CAGTAATG
Second: CAGTAATA
The “PBM E-score” value of the first is lower: 0.0685 for the first, 0.307 for the second.

First: GAGTAATC
Second: CAGTAATC
The “PBM E-score” value of the first is higher: 0.103 for the first, 0.0876 for the second.

Going from AAGTAATA to GAGTAATA, the “PBM E-score” value rises from 0.158 to 0.273.

Compared with CATAGGCA, AGTCGACG is higher in “PBM E-score” value: -0.0267 for the first, 0.23 for the second.

Compared with ACCACCAC, CACAGGCA is higher in “PBM E-score” value: -0.00648 for the first, 0.0714 for the second.

Going from AGACTGTC to CTTGAAAC, the “PBM E-score” value rises from -0.163 to 0.177.

Going from CCGGCCAG to CCACATAC, the “PBM E-score” value rises from -0.181 to 0.249.

Going from ACATTTTA to CTATTTGA, the “PBM E-score” value rises from 0.259 to 0.27.

Going from CTATTTTA to CTATTTTC, the “PBM E-score” value falls from 0.251 to 0.114.

First: GCATTTTA
Second: ATATTTTA
The “PBM E-score” value of the first is lower: 0.227 for the first, 0.273 for the second.

First: GTATTTTA
Second: CCATTTTA
The “PBM E-score” value of the first is lower: 0.0831 for the first, 0.222 for the second.

First: GTATTTGA
Second: ATATTTGA
The “PBM E-score” value of the first is lower: 0.137 for the first, 0.149 for the second.

Compared with ATATTTTC, ATATTTTG is lower in “PBM E-score” value: 0.261 for the first, 0.157 for the second.
